Results filed as inconclusive are left out. Calls of active or inactive are those of the source. The calls were made as follows: active = hit-call score of the fitted dose curve at least 0.9, where 1 is the maximum; inconclusive = response in the unintended direction; inactive = score below 0.9.
Experiment: ACEA_AR_agonist_AUC_viability: ACEA Biosciences xCELLigence Real-Time Cell Analysis on Androgen Receptor Agonism for Viability (AID 2283775);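 as to AC50: viability read 80 hours after compound addition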
Outline: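 Read-out is area under the impedance curve at 80 h post-dose in 22Rv1 cells, with DMSO as baseline and signal loss taken as reduced viability. Compounds ran in duplicate from 100 uM final.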

Row | SMILES | outcome | AC50
1 | CCCOc1nn(C(=O)NS(=O)(=O)c2ccccc2C(=O)OC)c(=O)n1C | inactive | –
2 | CSc1nnc(C(C)(C)C)c(=O)n1N | inactive | –
3 | C[N+]1(C)CCCCC1 | inactive | –
4 | COP(=O)(OC)C(O)C(Cl)(Cl)Cl (centres undefined) | inactive | –
5 | CC(=NC#N)N(C)Cc1ccc(Cl)nc1 | inactive | –
6 | Cc1ccn2nc(S(=O)(=O)Nc3c(F)cccc3F)nc2n1 | inactive | –
7 | CSc1nc(NC(C)C)nc(NC(C)C)n1 | inactive | –
8 | CC(C1CC1)C(O)(Cn1cncn1)c1ccc(Cl)cc1 (centres undefined) | – | 49.8 µM (active)
9 | CON=C(C(=O)OC)c1ccccc1CON=C(C)c1cccc(C(F)(F)F)c1 | – | 26.4 µM (active)
10 | CC(C)N(C(=O)SCC(Cl)=C(Cl)Cl)C(C)C | – | 89.9 µM (active)
11 | CC(C)=CC1C(C(=O)OCN2C(=O)C3=C(CCCC3)C2=O)C1(C)C (centres undefined) | – | 44 µM (active)
12 | CC[C@H](C)[C@H]1O[C@]2(C=C[C@@H]1C)C[C@@H]1C[C@@H](C/C=C(\C)[C@@H](O[C@H]3C[C@H](OC)[C@@H](O[C@H]4C[C@H](OC)[C@@H](NC)[C@H](C)O4)[C@H](C)O3)[C@@H](C)/C=C/C=C3\CO[C@@H]4[C@H](O)C(C)=C[C@@H](C(=O)O1)[C@]34O)O2 | – | 0.874 µM (active)
13 | CCC(CC)Nc1c([N+](=O)[O-])cc(C)c(C)c1[N+](=O)[O-] | – | 64.5 µM (active)
14 | CC(COc1ccc(Oc2ccccc2)cc1)Oc1ccccn1 (centres undefined) | – | 58.9 µM (active)
15 | CCc1cccc(CC)c1N(COC)C(=O)CCl | – | 50 µM (active)
16 | CCCCOC(=O)c1ccccc1C(=O)O | inactive | –
17 | Cc1nn(-c2cc(NS(C)(=O)=O)c(Cl)cc2Cl)c(=O)n1C(F)F | inactive | –
18 | CN(C)NC(=O)CCC(=O)O | inactive | –
19 | FC(F)C(F)(F)OCC(Cn1cncn1)c1ccc(Cl)cc1Cl (centres undefined) | – | 66.4 µM (active)
20 | CNc1cnn(-c2cccc(C(F)(F)F)c2)c(=O)c1Cl | inactive | –
21 | CCCCN(CC)c1c([N+](=O)[O-])cc(C(F)(F)F)cc1[N+](=O)[O-] | – | 60.9 µM (active)
22 | COc1ccc(C(=CC(=O)N2CCOCC2)c2ccc(Cl)cc2)cc1OC | inactive | –
23 | CCCCSP(=O)(SCCCC)SCCCC | – | 78.1 µM (active)
24 | COP(=O)(OC)OC(Br)C(Cl)(Cl)Br (centres undefined) | – | 75.1 µM (active)
25 | CNC(=O)ON=C(C)SC | inactive | –
26 | CNC(=O)ON=C(SC)C(=O)N(C)C | inactive | –
27 | Cc1cc(C2CC2)nc(Nc2ccccc2)n1 | – | 75.6 µM (active)
28 | CNC(=O)Oc1cccc2c1OC(C)(C)O2 | inactive | –

Experiment: ACEA_AR_antagonist_AUC_viability: ACEA Biosciences xCELLigence Real-Time Cell Analysis on Androgen Receptor Antagonism for Viability (AID 2283776);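 also: area under impedance growth curve at 80 h after dosing as viability; hits lower the growth signal relative to DMSO meaning cytotoxicity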
Outline: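 22Rv1 human prostate cancer cells were seeded on electrode plates, monitored overnight, then exposed to eight 1:4 dilutions from 100 uM final. Impedance-based growth kinetics at 80 h gave an AUC viability endpoint normalized to DMSO.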

Row | SMILES | outcome | AC50
29 | CCCOc1nn(C(=O)NS(=O)(=O)c2ccccc2C(=O)OC)c(=O)n1C | inactive | –
30 | CSc1nnc(C(C)(C)C)c(=O)n1N | inactive | –
31 | Nc1nc(N)nc(NC2CC2)n1 | inactive | –
32 | C[N+]1(C)CCCCC1 | inactive | –
33 | COP(=O)(OC)C(O)C(Cl)(Cl)Cl (centres undefined) | – | 50 µM (active)
34 | COc1cccc(C(=O)NN(C(=O)c2cc(C)cc(C)c2)C(C)(C)C)c1C | – | 76.4 µM (active)
35 | CC(=NC#N)N(C)Cc1ccc(Cl)nc1 | inactive | –
36 | Cc1ccn2nc(S(=O)(=O)Nc3c(F)cccc3F)nc2n1 | inactive | –
37 | CSc1nc(NC(C)C)nc(NC(C)C)n1 | inactive | –
38 | CC(C1CC1)C(O)(Cn1cncn1)c1ccc(Cl)cc1 (centres undefined) | – | 49.8 µM (active)
39 | CON=C(C(=O)OC)c1ccccc1CON=C(C)c1cccc(C(F)(F)F)c1 | – | 14.5 µM (active)
40 | CC(C)N(C(=O)SCC(Cl)=C(Cl)Cl)C(C)C | – | 81 µM (active)
41 | CCNc1nc(Cl)nc(NC(C)(C)C#N)n1 | – | 27 µM (active)
42 | CC(C)=CC1C(C(=O)OCN2C(=O)C3=C(CCCC3)C2=O)C1(C)C (centres undefined) | – | 48.1 µM (active)
43 | CC[C@H](C)[C@H]1O[C@]2(C=C[C@@H]1C)C[C@@H]1C[C@@H](C/C=C(\C)[C@@H](O[C@H]3C[C@H](OC)[C@@H](O[C@H]4C[C@H](OC)[C@@H](NC)[C@H](C)O4)[C@H](C)O3)[C@@H](C)/C=C/C=C3\CO[C@@H]4[C@H](O)C(C)=C[C@@H](C(=O)O1)[C@]34O)O2 | – | 1.34 µM (active)
44 | CCC(CC)Nc1c([N+](=O)[O-])cc(C)c(C)c1[N+](=O)[O-] | – | 50 µM (active)
45 | CC(Oc1cccc(Cl)c1)C(=O)O (centres undefined) | inactive | –
46 | CC(COc1ccc(Oc2ccccc2)cc1)Oc1ccccn1 (centres undefined) | – | 64.6 µM (active)

Row | SMILES | outcome | AC50
47 | CCc1cccc(CC)c1N(COC)C(=O)CCl | – | 50 µM (active)
48 | CCCCOC(=O)c1ccccc1C(=O)O | inactive | –
49 | Cc1nn(-c2cc(NS(C)(=O)=O)c(Cl)cc2Cl)c(=O)n1C(F)F | inactive | –
50 | CN1COCN(Cc2cnc(Cl)s2)C1=N[N+](=O)[O-] | inactive | –
51 | CN(C)NC(=O)CCC(=O)O | inactive | –
52 | FC(F)C(F)(F)OCC(Cn1cncn1)c1ccc(Cl)cc1Cl (centres undefined) | – | 60.5 µM (active)
53 | CNc1cnn(-c2cccc(C(F)(F)F)c2)c(=O)c1Cl | inactive | –
54 | COc1cc(OC)nc(Sc2cccc(Cl)c2C(=O)O)n1 | inactive | –
55 | CCCCN(CC)c1c([N+](=O)[O-])cc(C(F)(F)F)cc1[N+](=O)[O-] | – | 43.8 µM (active)
56 | COc1ccc(C(=CC(=O)N2CCOCC2)c2ccc(Cl)cc2)cc1OC | – | 15.2 µM (active)
57 | CN(C)C(=O)Nc1cccc(C(F)(F)F)c1 | inactive | –
58 | CCCCSP(=O)(SCCCC)SCCCC | – | 67.1 µM (active)
59 | COP(=O)(OC)OC(Br)C(Cl)(Cl)Br (centres undefined) | – | 61.3 µM (active)
60 | CCOP(=O)(OCC)Oc1cc(C)nc(C(C)C)n1 | inactive | –
61 | CNC(=O)ON=C(C)SC | inactive | –
62 | CNC(=O)ON=C(SC)C(=O)N(C)C | inactive | –
63 | Cc1cc(C2CC2)nc(Nc2ccccc2)n1 | – | 64.2 µM (active)
64 | CNC(=O)Oc1cccc2c1OC(C)(C)O2 | inactive | –

Reference: PubChem BioAssay (EPA / NIEHS)
